# Values joined by “and” are separate entries in the source; they are usually repeats but may differ in a detail not shown here. Equal values may be shown once. About 610 (9.5%) of roughly 6,400 compounds were called active. Cut-off read from the data, not from the text of the source: active = activity change below about -70%; inconclusive = no clear call, values can overlap the other calls; inactive = above that. Only a selection was taken, and actives are over-represented in it overall. Some compounds were tested as several samples or in several runs, with calls that do not always agree.
# Assay: T. gondii ME49Luc in HeLa cells, luciferase assay, 72 h, no IFN-y (AID 1259421)
# Conditions: stronger effect = lower value, concentration not given here
row,SMILES,"activity change, negative = inhibition"
1,Cc1cc(C)c(/C=C2\C(=O)Nc3ccccc32)[nH]1,12.4% (inactive) and 24.8% (inactive)
2,Cn1cc(C[C@@H](N)C(=O)O)c2ccccc21,16% (inactive)
3,CC(=O)Oc1ccc2c(c1C(C)C)CCC1C(C)(C)CCC[C@]21C (stereo partly drawn),-4.41% (inactive)
4,O=c1oc(-c2ccc(C(F)(F)F)cc2)nn1Cc1cc(Cl)ccc1O,24.7% (inactive) and -12.8% (inactive)
5,CC(C)(C)c1cc(C(C)(C)C)c(NC(=O)c2c[nH]c3ccccc3c2=O)cc1O,-81.7% (active)
6,CN1CCN(c2ccc(OC(F)(F)F)c(Nc3ncc4c(n3)-c3c(c(C(N)=O)nn3CCO)CC4)c2)CC1,-90.8% (active)
7,O=C(O)C1[O][Sb]2([O][Sb]34[O]C(C(=O)O)C([O]3)C(C(O)CO)[O]4)[O]C(C(O)CO)C1[O]2 (stereo not drawn),-75.8% (active)
8,Nc1nc(-c2ccc(Cl)c(Cl)c2)c(-c2ccncc2)s1,-9.5% (inactive)
9,CCOC(=O)C(CCc1ccccc1)NC1CCc2ccccc2N(CC(=O)O)C1=O (stereo not drawn),3.98% (inactive)
10,O=C1[C@@H]2[C@H]3CC[C@H](C3)[C@@H]2C(=O)N1CCCCN1CCN(c2ncccn2)CC1,8.23% (inactive)
11,CC(=O)N1CCN(C)CC1,1.18% (inactive) and 9.84% (inactive)
12,CCn1c(N)c(C(=O)NC)c(=O)c2ccc(C#C[C@@](C)(O)COC)nc21,13.3% (inactive)
13,CCCC[C@@H](CC)COC(=O)C(C#N)=C(c1ccccc1)c1ccccc1,-53.6% (inactive)
14,C[C@H]1O[C@@H](O[C@H]2[C@@H](O)C[C@H](O[C@H]3[C@@H](O)C[C@H](O[C@H]4CC[C@]5(C)C6CC[C@]7(C)[C@@H](C8=CC(=O)OC8)CC[C@]7(O)C6CC[C@@H]5C4)O[C@@H]3C)O[C@@H]2C)C[C@H](O)[C@@H]1O (stereo partly drawn),-83.2% (active) and -93.3% (active)
15,O=C(OC1C[C@H]2CC[C@@H](C1)[N+]21CCCC1)C(O)(c1ccccc1)c1ccccc1 (stereo partly drawn),13% (inactive)
16,CN(C)[C@@H]1CCc2[nH]c3ccc(NC(=O)c4ccc(F)cc4)cc3c2C1,0.289% (inactive) and 6.81% (inactive)
17,COC(=O)[C@@]12OC[C@]34[C@H]([C@@H](O)[C@@H]1O)[C@@]1(C)CC(=O)C(=O)C(C)[C@@H]1C[C@H]3OC(=O)[C@H](OC(=O)/C=C(\C)C(C)C)[C@@H]24 (stereo partly drawn),-83.7% (active)
18,CO[C@@]12[C@@H]3NC3CN1C1=C(C(=O)C(N)=C(C)C1=O)[C@@H]2COC(N)=O (stereo partly drawn),-81.9% (active) and -22.7% (inactive)
19,C[C@]12C[C@H](O)[C@H]3[C@@H](CCC4=CC(=O)CC[C@@]43C)[C@@H]1CC[C@@H]2C(=O)CO,1.69% (inactive)
20,COc1ccc(-c2coc3c(O)c(O)c(OC)cc3c2=O)cc1,77.9% (inactive)
21,C=C[C@@]1(C)CC(=O)[C@@]2(O)[C@](C)(O1)[C@@H](O)[C@@H](O)C1C(C)(C)CC[C@H](O)[C@@]12C (stereo partly drawn),11.2% (inactive)
22,CCCCC(C)(C)[C@H](O)/C=C/[C@H]1[C@H](O)CC(=O)[C@@H]1C/C=C\CCCC(=O)O,16.3% (inactive)
23,CC(C)CCOC(=O)c1ccc(N(C)C)cc1,67.6% (inactive)

row,SMILES,"activity change, negative = inhibition"
1,CC(C)c1nc(N(C)S(C)(=O)=O)nc(-c2ccc(F)cc2)c1/C=C/[C@@H](O)C[C@@H](O)CC(=O)O,15.1% (inactive) and -35.2% (inactive)
2,O=C(O)c1cc2cc(Cl)ccc2[nH]1,10.5% (inactive)
3,N[C@@H]1CN(c2c(F)cc3c(=O)c(C(=O)O)cn([C@@H]4C[C@@H]4F)c3c2Cl)CC12CC2,-6.27% (inactive)
4,CC(CCC(=O)O)[C@H]1CCC2C3C(=O)C[C@@H]4CC(=O)CC[C@]4(C)C3CC(=O)[C@@]21C (stereo partly drawn),4.28% (inactive) and -3.38% (inactive)
5,C/C(=N\NC(=S)N1CCC1)c1ccccn1,-84.6% (active)
6,COC1C(O)[C@@H](O)C(O)C(O)[C@H]1O (stereo partly drawn),4.8% (inactive)
7,CCCCC(CC)CN=C(N)NC(N)=NCCCCCCN=C(N)NC(N)=NCC(CC)CCCC (stereo not drawn),-87.6% (active)
8,O=P(O)(O)OC(CO)CO,38% (inactive)
9,COc1ccc(NC(=O)c2ccc(-c3ccc(-c4noc(C)n4)cc3C)cc2)cc1OCCN(C)C,-53.8% (inactive) and -87.8% (active)
10,O=C1CN2Cc3c(ccc(Cl)c3Cl)N=C2N1,-78.8% (active) and -0.538% (inactive)
11,CC[C@@]1(C2O[C@@H](C3O[C@@](O)(CO)[C@H](C)C[C@@H]3C)C[C@@H]2C)CC[C@H]([C@]2(C)CC[C@]3(C[C@H](O)[C@@H](C)[C@@H]([C@@H](C)[C@@H](OC)[C@H](C)C(=O)O)O3)O2)O1 (stereo partly drawn),-80.3% (active)
12,CC(C)Cc1ccc([C@@H](C)C(=O)NS(C)(=O)=O)cc1,0.904% (inactive)
13,COP(=O)(OC)OC(c1ccc(Cl)cc1)P(=O)(OC)OC (stereo not drawn),5.14% (inactive) and 12.1% (inactive)
14,O=C(OC1C(OC(=O)c2cccnc2)C(OC(=O)c2cccnc2)C(OC(=O)c2cccnc2)C(OC(=O)c2cccnc2)C1OC(=O)c1cccnc1)c1cccnc1 (stereo not drawn),-4.81% (inactive) and 13.2% (inactive)
15,CN1C(C(=O)Nc2ccccn2)C(=O)c2sc(Cl)cc2S1(=O)=O (stereo not drawn),6.43% (inactive)
16,Nc1ccn(C[C@@H](CO)OCP(=O)(O)O)c(=O)n1,-60.1% (inactive)
17,CC(=O)O[C@@H]1CC2C(C)(C)[C@H](O)CC[C@]2(C)C2CC[C@@]3(C)[C@H](c4ccoc4)OC(=O)C4OC43[C@@]21C (stereo partly drawn),14.1% (inactive)
18,Cc1nc2c(c(=O)[nH]1)CSCC2,-9.85% (inactive)
19,CO[C@@H]1[C@H](N(C)C(=O)c2ccccc2)C[C@H]2O[C@]1(C)n1c3ccccc3c3c4c(c5c6ccccc6n2c5c31)C(=O)NC4,-86.8% (active)
20,COc1ccc(NS(=O)(=O)c2ccc(I)cc2)cc1N1CCN(C)CC1,0.621% (inactive) and -5.09% (inactive)
21,CO[C@H]1CC(O[C@@H]2/C(C)=C/C[C@@H]3C[C@@H](C[C@]4(C=C[C@H](C)[C@@H](C5CCCCC5)O4)O3)OC(=O)[C@@H]3C=C(C)[C@@H](O)[C@H]4OC/C(=C\C=C\[C@@H]2C)[C@]43O)O[C@@H](C)C1O[C@H]1C[C@H](OC)[C@@H](O)[C@H](C)O1 (stereo partly drawn),-62.7% (inactive)
22,CCCCCCCC/C=C\CCCCCCCC(=O)N[C@@H](CO)Cc1ccc(O)cc1,4.92% (inactive)
23,CC(C)[C@H](CO)Nc1nc(Nc2cc(N)cc(Cl)c2)c2ncn(C(C)C)c2n1,-82.6% (active)

row,SMILES,"activity change, negative = inhibition"
1,NC(N)=NC(=O)c1nc(Cl)c(N2CCCCCC2)nc1N,3.26% (inactive)
2,O=C(O)CN1CCN(CC(=O)O)CCN(CC(=O)O)CCN(CC(=O)O)CC1,0.0247% (inactive)
3,Nc1nc(Cl)nc2c1ncn2[C@H]1C[C@H](O)[C@@H](CO)O1,-37.2% (inactive)
4,CCC[C@H](Nc1nc(-c2ccc(NC(=O)NCC)c(OC)c2)ncc1C)c1cccnc1,-75.6% (active)
5,Cc1ccc(/C(=C\CN2CCCC2)c2ccccn2)cc1,0.786% (inactive) and 2.04% (inactive)
6,Cc1[nH]c(/C=C2/C(=O)Nc3ccc(F)cc32)c(C)c1C(=O)NC[C@H](O)CN1CCOCC1,-69.2% (inactive)
7,CC(C)[C@@H](N)C(=O)O,5.34% (inactive)
8,Cc1cnc(Nc2ccc(N3CCN(C)CC3)cc2)nc1Nc1cccc(S(=O)(=O)NC(C)(C)C)c1,-76.6% (active)
9,COc1ccc(-c2cc(=O)c3c(OC)c(OC)c(OC)c(OC)c3o2)cc1OC,14.2% (inactive)
10,CC(C)Cn1cnc2c1c(=O)n(C)c(=O)n2C,12.6% (inactive)
11,CC(=O)OC[C@H]1O[C@@H](n2ccc(=O)[nH]c2=O)[C@H](OC(C)=O)[C@@H]1OC(C)=O,8.3% (inactive)
12,Cc1occc(=O)c1CC=O,1.36% (inactive)
13,CC/C=C\C/C=C\C/C=C\C/C=C\C/C=C\CCCC(=O)O,2.92% (inactive)
14,COc1cc2c(Oc3ccc(NC(=O)C4(C(=O)Nc5ccc(F)cc5)CC4)cc3F)ccnc2cc1OCCCN1CCOCC1,-67.4% (inactive)
15,C#C[C@]1(OC(C)=O)CCC2C3CCC4=C/C(=N/O)CCC4C3CC[C@@]21CC (stereo partly drawn),-84.7% (active)
16,CCCCCCCCc1ccc(CCC(N)(CO)CO)cc1,-79.3% (active) and -52.1% (inactive)
17,C[C@@H](Oc1cc(-c2cnn(C3CCNCC3)c2)cnc1N)c1c(Cl)ccc(F)c1Cl,-43.1% (inactive) and -79.1% (active)
18,O=C(O)CC(=O)C(=O)O,21.8% (inactive)
19,CCC(CC)C(c1ccc(Nc2nc3ccccc3s2)cc1)n1cncn1 (stereo not drawn),4.5% (inactive)
20,NC(=O)C(c1ccccc1)(c1ccc(F)cc1)c1ccc(F)cc1,1.76% (inactive)
21,CC1=CC(=O)c2ccccc2C1=O,2.88% (inactive) and 20.5% (inactive)
22,O[C@H](CNC[C@@H](O)[C@H]1CCc2cc(F)ccc2O1)[C@@H]1CCc2cc(F)ccc2O1,9.73% (inactive)
